# This is a sample that favours compounds with a hit; in the whole collection about 9.2% have one here.
# ELG1 repair inh = ELG1-dependent DNA repair inhibition | HEK293T ELG1-luciferase reporter, luminescence, 16 h; DNA damage induced by 5-fluorouridine | Potency, µM (top dose mostly 46.1 µM), hits mostly inhibitors | AID 504467 | hit rate 2.3% among 330,000; note: nearly all actives have a fitted effect of over 55% in size
#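 Cells (2,000 per well) received 5-fluorouridine plus test compound or DMSO and were incubated 16 hr at 37 °C, 5% CO2. Luciferase activity was read by luminescence 30 min after ONE-Glo addition; signal suppression marked inhibition of damage-induced ELG1 function.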
# SMN2 splice up = increases expression of the SMN2 splice variant; HEK293 SMN2-luciferase splicing reporter, luminescence, 30-36 h; Potency, µM (top dose mostly 46.1 µM), most hits filed as activators; hit rate 2.8% among 210,000; AID 1458; note: nearly all actives have a fitted effect of over 55% in size
#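 HEK293 cells carry an SMN2 minigene-luciferase reporter in which exon 7 inclusion puts luciferase in frame. Cells were seeded at 2000 cells/well, attached for 10-12 hours, then exposed to compounds for 30-36 hours at 37C before ONE-Glo luminescence.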
# Rab9 prom act = Rab9 promoter activation; Huh7 Rab9 promoter-luciferase reporter, luminescence, 24 h; Potency, µM (top dose mostly 9.22 µM), usual class: activators; hit rate 2.8% among 320,000; AID 485297; note: nearly all actives have a fitted effect of over 60% in size
#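 Using Huh7 cells stably transfected with Rab9 promoter–luciferase, compounds were incubated 24 h at 37 °C, 5% CO2; luciferase luminescence was read 10 min after reagent addition.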
# ELG1 genotox = inducers of genotoxicity in HEK293T ELG1-luciferase cells | HEK293T ELG1-luciferase reporter, luminescence, 16 h | Potency, µM (titrated, usually from 46 µM), actives largely listed as activators | hit rate 1.3% among 330,000 | AID 504466; note: nearly all actives have a fitted effect of over 60% in size
#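 Screening used a luciferase reporter fused to human ELG1 in HEK293T cells. Luminescence was read on a CCD plate imager after 16 hr exposure and 30 min ONE-Glo incubation.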
# NPC1 prom act = NPC1 promoter activation; Huh7 NPC1 promoter luciferase reporter, 24 h; Potency, µM (doses to about 9.22 µM), usual class: activators; hit rate 2.4% among 320,000; note: nearly all actives have a fitted effect of over 60% in size
#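 Cells: Huh7 expressing luciferase under the NPC1 promoter, 1500/well. Seeded 2 h, compound added, incubated 24 h at 37 °C. Luciferase reagent, 10 min ambient, then luminescence.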
# FLuc modulator = firefly luciferase modulation, counter-screen for miR-21 project; P08659; purified FLuc, Km substrates, luminescence inhibition; Potency, µM (highest dose often 57.5 µM), hits mostly inhibitors; hit rate 6.9% among 360,000; note: nearly all actives have a fitted effect of over 55% in size
# Target sequence (P08659 whole entry, looked up): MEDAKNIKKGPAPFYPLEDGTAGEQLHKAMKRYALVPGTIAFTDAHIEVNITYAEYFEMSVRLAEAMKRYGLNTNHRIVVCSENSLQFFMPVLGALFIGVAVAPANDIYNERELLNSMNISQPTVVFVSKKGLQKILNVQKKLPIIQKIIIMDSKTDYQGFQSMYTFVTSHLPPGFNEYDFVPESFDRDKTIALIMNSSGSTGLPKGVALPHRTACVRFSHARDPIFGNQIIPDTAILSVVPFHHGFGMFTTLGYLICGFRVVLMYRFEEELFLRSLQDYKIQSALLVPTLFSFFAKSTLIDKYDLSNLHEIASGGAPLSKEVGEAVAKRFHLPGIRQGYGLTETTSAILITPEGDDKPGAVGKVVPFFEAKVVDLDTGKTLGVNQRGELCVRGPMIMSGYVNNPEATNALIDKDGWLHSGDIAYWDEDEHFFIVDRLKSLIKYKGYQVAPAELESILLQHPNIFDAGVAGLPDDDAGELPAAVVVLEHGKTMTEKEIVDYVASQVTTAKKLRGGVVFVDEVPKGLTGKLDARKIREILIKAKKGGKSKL
#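 Purified P. pyralis luciferase (10nM final) with 10uM D-luciferin and 10uM ATP (Km levels) in 50mM Tris acetate pH 7.5, 10mM Mg acetate, 0.01% Tween-20, 0.05% BSA; qHTS 6-point titration, ~60 µM downward; luminescence read.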
# Numbers stand for hits; n = inactive; u = inconclusive; x = no result given; [ ] = remark or other dose. Calls come from the whole dose curve; as a rule, active = well fitted curve in the direction sought with a large enough effect; inconclusive = small, poorly fitted or top-dose-only effect, or another doubt; inactive = no such curve, though single readings can be large; an effect the other way counts as inactive or inconclusive.
SMILES,ELG1 repair inh,SMN2 splice up,Rab9 prom act,ELG1 genotox,NPC1 prom act,FLuc modulator
O=C(NCc1ccccc1)C(=O)Nc1cccc(C(=O)O)c1,u,x,0.316µM,n,0.0891µM,0.675µM
CC(=O)Nc1cccc(NC(=O)Nc2cccc3ccccc23)c1,n,x,n,n,n,n
CCc1ccc(N2CC(C(=O)OCC(=O)Nc3ccc(C#N)cc3)CC2=O)cc1 (configuration not stated),n,x,n,n,n,n
COCCSc1nnc(NC(=O)CSc2ccccc2)s1,n,n,n,n,n,n
CC(C)(C)c1ccc(-c2nc(O)c(CC(=O)O)s2)cc1,u,x,n,n,n,1.9µM
CCOC(=O)c1sc(NC(=O)c2ccc(S(=O)(=O)N3CCOCC3)cc2)nc1-c1ccccc1,25.9µM,n,n,n,n,n
Cc1cccc(-c2cnn(-c3cccc([N+](=O)[O-])c3)c2N)c1,n,u,n,n,n,u
O=C(Nc1nc(-c2ccco2)cs1)c1ccccc1,u,n,u,u,u,11µM
CN(C)C(=O)CCc1nc(-c2ccc(C(C)(C)C)cc2)no1,u,n,3.16µM,u,2.51µM,5.36µM
CCCCc1cc(=O)oc2cc(OCC(=O)NC3CCN(Cc4ccccc4)CC3)ccc12,u,x,n,n,n,n
O=C(NCCCN1CCOCC1)c1cc2c([nH]c3ccccc32)c(-c2cccc(Br)c2)n1,1.64µM,x,n,n,n,n
CCN(CC)CCCNc1ncnc2c1cnn2-c1ccc(C)c(C)c1,x,x,x,x,x,15.1µM
COc1ccc(-c2cc(C(F)(F)F)nc(SCC(=O)NC(C)c3ccccc3)n2)cc1 (configuration not stated),x,n,x,x,x,n
CCOC(=O)/C(C#N)=C/Nc1ccsc1C(C)=O,u,x,n,n,n,u
Cc1ccccc1SCC(=O)NNC(=O)c1ccccc1O,n,x,n,u,n,23.9µM
Cc1c(/C=N/NC(=O)c2cccs2)c2ccccc2n1Cc1ccccc1Cl,n,x,n,n,n,8.49µM
O=C(Nc1ncc([N+](=O)[O-])s1)c1cccs1,u,x,1µM,u,0.89µM,8.5µM
CCCNC(=O)c1cccc(Br)c1,n,n,n,n,n,n
CC(C(O)C12CC3CC(CC(C3)C1)C2)N1CCCCC1 (configuration not stated),n,n,n,n,n,n
CC(C)Cn1c(N)c(C(=O)COC(=O)c2cc(C3CC3)nc3ccccc23)c(=O)n(C)c1=O,23.1µM,n,n,n,n,n
Cc1cccc(NC(=O)c2ccccc2Br)n1,u,n,n,n,n,u
Fc1ccc(-c2nnc(-c3ccc(F)cc3)o2)cc1,u,x,u,u,2.8µM,4.3µM
Nc1c(C(=O)c2ccc(F)cc2)sc(Nc2ccccc2F)c1S(=O)(=O)c1ccc(Br)cc1,x,x,x,x,x,n
O=C(O)CCC(=O)Nc1ccc(C(=O)OCC(=O)c2ccc(Cl)cc2Cl)cc1,u,x,n,n,n,13.5µM
c1ccc2oc(NC3=NCN(CC4CCCO4)CN3)nc2c1 (configuration not stated),u,13µM,4µM,10µM,u,17µM
SMILES,ELG1 repair inh,SMN2 splice up,Rab9 prom act,ELG1 genotox,NPC1 prom act,FLuc modulator
C=CCOC(=O)/C(=C/c1cccc2ccccc12)NC(=O)c1ccccc1,u,u,n,n,n,19µM
Cc1ccc(Nc2c(-c3ccc(N4CCOCC4)cc3)nc3cnccn23)cc1,u,x,n,u,n,5.36µM
Cc1ccc2oc(-c3ccc(C)c(NC(=O)c4ccc(C(C)(C)C)cc4)c3)nc2c1,x,n,x,x,x,n
CCOc1ccc(CCNC(=O)Cc2ccc(NC(=O)C3=C(C)OCCS3)cc2)cc1,u,x,u,n,u,4.3µM
CCOC(=O)c1cc2c(s1)-c1ccccc1CC2,u,n,n,n,n,10.7µM
CCC(NC(=O)c1cc(COc2cncc(Cl)c2)on1)c1ccncc1 (configuration not stated),n,x,n,n,n,n
O=C(Nc1n[nH]c(C2CCCCC2)n1)C1CCCCC1,u,0.112µM,n,20.6µM,n,n
CC(C)c1nnc(NC(=O)c2cccs2)s1,u,14µM,2.5µM,4.1µM,2.8µM,13µM
O=C(Nc1nccs1)c1ccc([N+](=O)[O-])cc1,u,x,n,n,u,n
Fc1ccc(-c2nnc(Cc3nnc(-c4ccc(F)cc4)o3)o2)cc1,n,n,n,n,n,n
Cc1ccc(Cl)cc1NC(=O)CN1C(=O)CCc2ccccc21,x,x,x,x,x,n
COc1ccccc1NCC(=O)NNCC(=O)Nc1ccc(F)c(Cl)c1,n,n,n,n,n,n
O=C(NCCc1c[nH]c2ccccc12)c1ccc(F)cc1F,u,x,u,u,u,12µM
CCc1cc2c(=O)n(Cc3ccccc3)c(SC3CCOC3=O)nc2s1 (configuration not stated),n,x,n,n,n,n
CCOc1ccccc1NC(=O)CCc1c(C)nc2c(c(C)nn2-c2ccccc2)c1C,x,n,x,x,x,n
CCOC(=O)c1cnc(NCc2ccccc2)nc1C,u,n,u,14.6µM,n,u
Cc1ccc(C(=O)Nc2ccccc2C(=O)NCc2ccco2)cc1S(=O)(=O)N1CCCCC1,12µM,n,n,n,n,n
COc1cc(C=O)ccc1OCc1ccc(Cl)nc1,u,x,n,u,n,4.8µM
COc1ccc(OCc2cc(C(=O)NCCN3CCCC(O)C3)no2)c(Cl)c1 (configuration not stated),u,x,n[1.84 µM],n,n,u
COC(=O)c1ccc(/C=N/OCC(=O)NC2CCCC(C)C2C)cc1 (configuration not stated),n,n,n,n,n,n
Cc1ccc(C(=O)Nn2c(O)c(C=C3N=c4ccccc4=N3)sc2=S)cc1,n,n,n,n,n,u
Cn1cccc1C(=O)OCC(=O)Nc1ccc2[nH]c(=O)[nH]c2c1,u,x,x,n,x,x
Cc1ccsc1/C=N/Nc1nc2ccccc2s1,u,1µM,1.8µM,1.5µM,3.5µM,1.7µM
CCOc1ccc(NC(=O)c2nccnc2CO)cc1,u,8.9µM,2.8µM,u,1.4µM,9.5µM
O=C1c2ccccc2CCC1C(O)c1ccccn1 (configuration not stated),u,x,n,n,n,15.1µM
COC(=O)Cn1c(=NC(=O)c2ccc3c(c2)OCCO3)sc2ccccc21,x,x,x,x,x,8.5µM

# Source: PubChem BioAssay (National Center for Advancing Translational Sciences (NCATS))
